Assay outcomes as filed in PubChem.
mIDH1 inhibitor: blocks human mutant IDH1 R132H enzyme; 0.093% of 390,000 active; Potency, µM (top dose mostly 76.6 µM), actives largely listed as inhibitors; AID 602179; IDH1-R132H enzyme, NADPH consumption, diaphorase/resazurin fluorescence; note: nearly all actives have a fitted effect of over 65% in size
Target sequence (O75874 whole entry R132H, stated change not applied): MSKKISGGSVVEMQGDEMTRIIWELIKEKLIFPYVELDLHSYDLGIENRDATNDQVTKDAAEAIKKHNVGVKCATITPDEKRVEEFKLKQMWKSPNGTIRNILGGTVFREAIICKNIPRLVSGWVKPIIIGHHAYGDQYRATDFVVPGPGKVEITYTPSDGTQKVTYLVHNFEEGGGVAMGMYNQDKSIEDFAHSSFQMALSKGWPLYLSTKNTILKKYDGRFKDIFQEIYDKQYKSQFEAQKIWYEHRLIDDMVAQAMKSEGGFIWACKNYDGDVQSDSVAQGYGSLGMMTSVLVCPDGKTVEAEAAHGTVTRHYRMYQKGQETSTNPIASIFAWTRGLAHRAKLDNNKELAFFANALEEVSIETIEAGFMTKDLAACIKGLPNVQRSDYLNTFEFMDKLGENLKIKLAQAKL
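IDH1-R132H (0.5 ug/mL dispensed) in pH 7.5 Tris buffer was preincubated 30 min with compound, then given a substrate mix of 0.016 mM NADPH and 2 mM alpha-KG for 80 min at room temperature; remaining NADPH was read by diaphorase/resazurin fluorescence.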
rTrxR1 inhibitor: blocks rat thioredoxin reductase 1. AID 588453. O89049. Potency, µM (highest dose often 114 µM), actives largely listed as inhibitors. recombinant rTrxR1, NADPH fluorescence consumption, selenite substrate. 1% of 390,000 active; note: nearly all actives have a fitted effect of over 65% in size
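Rat TrxR1 (90 nM in the dispensed reagent) was pre-reduced with 400 uM NADPH for 5 min at room temperature, then incubated with compound for 15 min. After 400 uM selenite was added, NADPH fluorescence (Ex 340/Em 450 nm) was followed for 8 min.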
Mito fusion act: inhibitors of mitochondrial division or activators of mitochondrial fusion; S. cerevisiae fusion-defective mutant growth rescue, CellTiterGlo 48 h; Potency, µM (highest dose often 46.1 µM), usual class: activators; 0.23% of 320,000 active; AID 485298; note: nearly all actives have a fitted effect of over 45% in size
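S. cerevisiae fusion-defective temperature-sensitive mutants (e.g. fzo1-1, mgm1-5) grown 48 h at 37C in YPEG (ethanol/glycerol non-fermentable) medium with 23 nl compound per well; growth rescue read as CellTiterGlo luminescence.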
A549 tox: kills or reduces viability of A549 cells in Nrf2 counter-screen; Potency, µM (doses to about 46 µM), hits mostly inhibitors; A549 ARE-Fluc cells, CellTiter-Fluor viability, 18-24 h; 0.16% of 390,000 active
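A549 ARE_Fluc cells in 5% FBS OPTI-MEM were exposed to compounds in concentration-response for 18-24 h at 37 deg C. Viability was read by CellTiter-Fluor fluorescence (Ex 405/Em 525) after 30 min, before the luciferase read.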
TrxR1 substrate: substrates of rat thioredoxin reductase 1 | O89049 | purified TrxR1 substrate turnover, NADPH consumption readout | Potency, µM (doses to about 114 µM) | 0.01% of 390,000 active; note: nearly all actives have a fitted effect of over 50% in size
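Rat TrxR1, dispensed at 90 nM, was prereduced with 400 uM NADPH (final) for 5 min at ~22 deg C, then incubated with compound 15 min before 400 uM selenite. A first-read NADPH fluorescence drop versus no-compound background flagged substrates.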
Nrf2 block: blocks Nrf2 signaling. A549 ARE-Fluc reporter, luciferase luminescence, 18-24 h. Potency, µM (highest dose often 46 µM), hits mostly inhibitors. 2.1% of 360,000 active; note: nearly all actives have a fitted effect of over 60% in size
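Concentration-response testing used A549 ARE_Fluc cells at 5000 cells/well. Following an 18-24 h compound incubation, viability was read by fluorescence (Ex 405/Em 525) and luciferase output by luminescence.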
Of the large screens only hits and unclear results are named; the others gave an inactive call; ! = not active in a repeat. Sampled rows, rich in hits. Any-hit rate of the full collection: about 3.1%. Calls come from the whole dose curve; as a rule, active = well fitted curve in the direction sought with a large enough effect; inconclusive = small, poorly fitted or top-dose-only effect, or another doubt; inactive = no such curve, though single readings can be large; an effect the other way counts as inactive or inconclusive.

COc1ccc(-c2nc(CS(=O)CC(=O)NCCC3=CCCCC3)c(C)o2)cc1 (centres undefined)	rTrxR1 inhibitor 16µM
O=C(CSc1nc2ccccc2n1CC(=O)N1CCCC1)NCc1ccc2c(c1)OCO2	Mito fusion act 2.82µM
Cc1ccc(NS(=O)(=O)c2cc(NC(=O)c3ccc4c(c3)NC(=O)CS4)ccc2Cl)c(C)c1	A549 tox inconclusive, Nrf2 block 7.3µM
Cc1ccc(N2C(=O)C3C4C=CC(CC4)C3C2=O)cc1[N+](=O)[O-] (centres undefined)	none
COc1ccc(S(=O)(=O)NCc2ccncc2)cc1NC(=O)c1ccc(Cl)cc1	Nrf2 block 4.6µM
COc1ccc(Cn2c(-c3ccc(C)cc3)c[n+]3ccccc23)cc1	Nrf2 block 0.73µM
CC(C)(C)n1ncc2c(=O)n(Cc3cccc(C(F)(F)F)c3)cnc21	none (no result: mIDH1 inhibitor, Mito fusion act, A549 tox, Nrf2 block)
CCCN(CCC)C(=O)CC(c1ccccc1)c1cc(Br)ccc1O (centres undefined)	A549 tox inconclusive, Nrf2 block 16µM
Cc1cc(C)n(-c2nc3cc(Cl)ccc3nc2N2CCN(c3cccc(C)c3C)CC2)n1	none (no result: Mito fusion act)
Cc1cc(N/N=C/c2ccc(O)cc2O)nc(-c2ccccc2O)n1	mIDH1 inhibitor 40µM, Nrf2 block inconclusive
CCN(CC)S(=O)(=O)c1ccc2c(c1)N(CC(=O)N1CCN(c3cccc(C)c3C)CC1)C(=O)CO2	none (no result: Mito fusion act, Nrf2 block)
Cc1ccc(-n2c(CCC(=O)O)ccc2-c2cccs2)cc1Cl	rTrxR1 inhibitor 50µM (no result: Mito fusion act)
O=C(NCCCn1ccnc1)c1cc2nc(-c3ccc(Br)cc3)cc(C(F)(F)F)n2n1	A549 tox inconclusive, Nrf2 block 20.6µM
O=c1cc2c(nn1Cc1ccccc1Cl)-c1ccccc1CC2	Mito fusion act 20µM
COc1cc2c(C#N)c(N3CCCC3)nc(N)c2c(N)n1	A549 tox inconclusive, TrxR1 substrate 16µM!, Nrf2 block inconclusive
COc1ccc(C2=Nn3c(nnc3-c3ccc(OC)c(OC)c3)SC2)cc1OC	none (no result: mIDH1 inhibitor, rTrxR1 inhibitor, Mito fusion act, TrxR1 substrate)
CCOC(=O)C1Nc2ccc(C)cc2C2C=CCC12 (centres undefined)	rTrxR1 inhibitor 5.6µM (no result: Mito fusion act)
Cc1cc(N2C(=O)C=CC2=O)c([N+](=O)[O-])cc1C	rTrxR1 inhibitor 2.82µM, Nrf2 block inconclusive
CCc1ccccc1N1CC23C=CC(O2)C(C(=O)OCC(C)C)C3C1=O (centres undefined)	none
CC(C)(C)OC(=O)NCCCCCNC(=O)c1[nH]cnc1C(=O)N[C@@H](CCCCNC(=O)OC(C)(C)C)C(=O)OC(C)(C)C	Nrf2 block 23µM
CCOC(=O)c1c(N)sc(=S)c2c1CCC2	rTrxR1 inhibitor 70.8µM, Nrf2 block inconclusive
CC(C)(C)c1ccc(-c2noc(CCC(=O)NCC3CCCO3)n2)cc1 (centres undefined)	Nrf2 block 0.581µM
CCOC(=O)c1c(NC(=O)CCCOc2ccc(Cl)cc2)sc2c1CCC2	none (no result: Mito fusion act)
Cc1ccc(-n2c(Cc3cccs3)nnc2SCC(=O)Nc2ccc(F)c(F)c2)cc1	Nrf2 block 23.1µM
COc1ccccc1CNS(=O)(=O)c1ccc(-c2cc(C)no2)cc1	none
COc1ccc(S(=O)(=O)NCc2cccnc2)cc1NC(=O)c1ccccc1	none
O=C(NCCCc1nc2ccccc2n1CCCOc1ccccc1)C1CCCCC1	none (no result: mIDH1 inhibitor, Mito fusion act)
CC(=O)c1c(C)[nH]c(C(=O)COc2ccc(C#N)cc2)c1C	Nrf2 block 12µM
O=C(NCc1ccc2c(c1)CCN2C(=O)c1ccccc1)Nc1cccc(C(F)(F)F)c1	none (no result: Mito fusion act, Nrf2 block)
CCCCNC(=O)c1sc2ncnc(N3CCc4ccccc4C3)c2c1C	rTrxR1 inhibitor 2.8µM (no result: Nrf2 block)
COC(=O)[C@@H]1CCCN1S(=O)(=O)Cc1ccccc1	none (no result: mIDH1 inhibitor, Mito fusion act, A549 tox, Nrf2 block)
C/C(=N\NC(=O)CSCc1ccc(Cl)cc1)c1ccc2c(c1)OCCO2	Nrf2 block 16µM
Cc1ccc(S(=O)(=O)N/N=C/c2ccccc2O)cc1[N+](=O)[O-]	none
